In the supplement of paper PMC10849652:
The full data set covers some 7,900 targets. This sample favours those with a hit. About 0.6% of all pairs of compound and target were hits.

Assays:
Test in all cases: log2 fold change, soluble protein after heating vs DMSO (PISA); higher = thermal stabilisation; K562 cells, 10 uM, 30 min; active = over 0.2 and 3.5 SD of the protein, either way, in both replicates (recomputed)
erlotinib = compound: C#Cc1cccc(Nc2ncnc3cc(OCCOC)c(OCCOC)cc23)c1 [erlotinib]
Procedure, shortened: (§1)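 Values are thermal stability changes relative to control samples and are taken from duplicates. They are stated as log2 fold changes. Before quantification by TMTpro 16plex LC-MS/MS with equalised channel sums, K562 cells at 2×10^6 cells/mL were treated with 10 μM compound for 30 min, heated in aliquots for 3 min across 48°C-58°C, pooled, extracted in PBS with 0.5% NP-40 at 4°C, and centrifuged at 21,000xg for 90 min to give the soluble supernatant.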

[1] = compound: C/C(=N\NC(=O)C1=CC(=CC=C1)S(=O)(=O)N2CCOCC2)/C3=C(C=CC(=C3)Cl)O
Procedure, shortened: as §1

[2] = compound: C1=CC(=C(C=C1Cl)C2=NC3=NC=CN=C3C(=N2)NC4=CC=NC=C4)F
Procedure, shortened: as §1

[3] = compound: C1=CC(=CC=C1C2=NC3=C(N2)C=C(C=C3)C(=O)N)OC4=CC=C(C=C4)Cl
Procedure, shortened: as §1

[4] = compound: C1=CC2=C(C=CC(=C2)/C=C\3/C(=O)NC(=NCC4=CC=CS4)S3)N=C1
Procedure, shortened: as §1

[5] = compound: C1=CC2=NC=CN=C2C=C1/C=C/3\C(=O)NC(=O)S3
Procedure, shortened: as §1

[6] = compound: C1=CC=C(C=C1)C2=NC(=C(N2)C3=CC=NC=C3)C4=CC(=C(C=C4)Cl)O
Procedure, shortened: as §1

[7] = compound: C1=CC=C2C(=C1)C3=NNC4=CC=CC(=C43)C2=O
Procedure, shortened: as §1

[8] = compound: C1CCN(C1)C(=O)NC2=CC=CC(=C2)NC3=NC=C(C(=N3)NCCC4=CN=CN4)Br
Procedure, shortened: as §1

[9] = compound: C1CN(CCC1(CC2=CC=C(C=C2)Cl)N)C3=NC=NC4=C3C=CN4
Procedure, shortened: as §1

Measured: log2 fold change

NDUFA7 (UniProt O95182)
inactive: erlotinib -0.001 | [1] -0.033 | [2] 0.085 | [3] 0.078 | [4] -0.003 | [5] 0.021 | [6] 0 | [7] 0.036 | [8] 0.005 | [9] 0.01

NELFA (UniProt Q9H3P2)
inactive: erlotinib 0.21 | [1] 0.231 | [2] 0.059 | [3] -0.061 | [4] 0.073 | [5] 0.111 | [6] 0.048 | [7] 0 | [8] -0.323 | [9] -0.028

NOLC1 isoform 2 (UniProt Q14978)
inactive: erlotinib 0.022 | [1] 0.036 | [2] -0.051 | [3] -0.005 | [4] -0.11 | [5] 0.024 | [6] -0.034 | [7] -0.171 | [8] -0.177 | [9] 0

PAK1 isoform 2 (UniProt Q13153)
inactive: erlotinib 0.063 | [1] 0.105 | [2] 0.067 | [3] -0.013 | [4] 0.009 | [5] 0.086 | [6] 0.027 | [7] -0.008 | [8] 0.014 | [9] 0.083

NELFB isoform 2 (UniProt Q8WX92)
inactive: erlotinib 0.046 | [1] 0.151 | [2] 0 | [3] -0.036 | [4] 0.054 | [5] 0.07 | [6] -0.049 | [7] 0.01 | [8] -0.075 | [9] -0.025

NGLY1 (UniProt Q96IV0)
inactive: erlotinib 0.035 | [1] -0.06 | [2] -0.036 | [3] -0.014 | [4] 0.17 | [5] 0.023 | [6] -0.001 | [7] 0.045 | [8] -0.023 | [9] -0.024

NA (UniProt J3KR12)
inactive: [2] -0.073 | [5] 0.254 | [6] 0.075

OAF (UniProt Q86UD1)
inactive: erlotinib -0.115 | [3] 0.05 | [6] -0.174

NOLC1 isoform 3 (UniProt Q14978)
inactive: erlotinib 0.002 | [3] 0.183

NEU3 isoform 2 (UniProt Q9UQ49)
inactive: erlotinib 0.164 | [3] 0

MXRA7 isoform 3 (UniProt P84157)
inactive: [6] -0.08

MPHOSPH8 isoform 2 (UniProt Q99549)
inactive: [1] 0.033 | [2] 0.24 | [4] -0.044 | [6] -0.055 | [7] -0.086 | [8] -0.02 | [9] -0.065

NA, A0A1W2PSA9
inactive: [1] -0.065 | [4] -0.111 | [6] -0.008 | [7] -0.104 | [8] 0.101 | [9] -0.086

MRM2 (UniProt Q9UI43)
inactive: erlotinib 0.023 | [1] 0.182 | [3] 0.031 | [4] 0.185 | [7] 0.121 | [8] -0.017 | [9] -0.002

NA, A0A2R8Y3M9
inactive: [1] -0.335 | [4] 0.355 | [5] 0.132 | [6] -0.072 | [7] -0.137

MYLK (UniProt Q15746)
inactive: erlotinib 0.25 | [3] -0.146 | [5] -0.005 | [6] 0.291 | [8] 0.008 | [9] -0.066

MT-ND2 (UniProt P03891)
UniProt P03891, sequence (P03891 whole entry, looked up): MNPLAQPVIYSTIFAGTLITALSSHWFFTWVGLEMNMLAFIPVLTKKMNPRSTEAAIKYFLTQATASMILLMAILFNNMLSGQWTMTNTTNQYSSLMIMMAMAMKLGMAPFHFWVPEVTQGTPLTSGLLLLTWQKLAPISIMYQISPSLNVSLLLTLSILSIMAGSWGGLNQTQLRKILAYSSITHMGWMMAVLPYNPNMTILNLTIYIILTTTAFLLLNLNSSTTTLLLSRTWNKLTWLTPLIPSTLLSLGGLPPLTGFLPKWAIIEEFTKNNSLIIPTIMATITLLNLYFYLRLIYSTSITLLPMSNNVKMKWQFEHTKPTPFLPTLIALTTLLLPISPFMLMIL
inactive: erlotinib -0.067 | [1] -0.063 | [3] 0.062 | [4] -0.108 | [5] 0.104 | [6] 0.116 | [7] 0.044 | [8] -0.016 | [9] -0.093

NAP1L1 (UniProt B7Z9C2)
inactive: erlotinib 1.01 | [1] 0.122 | [3] -0.051 | [4] 0.156 | [5] 0.175 | [7] -0.178

NCOA5 (UniProt Q9HCD5)
inactive: erlotinib -0.057 | [3] 0.156 | [6] -0.094

MYSM1 (UniProt Q5VVJ2)
inactive: [5] 0.173 | [6] 0.37

NDUFA7 (UniProt M0R0N0)
inactive: erlotinib 0.101 | [3] -0.051 | [5] 0.015

MOB2 isoform 3 (UniProt Q70IA6)
inactive: erlotinib 0.029 | [2] -0.077 | [3] -0.001 | [5] 0.06 | [6] 0.025 | [8] 0.135 | [9] -0.22

OXR1 isoform 2 (UniProt Q8N573)
inactive: [1] 0.137 | [2] -0.362 | [4] -0.034 | [6] -0.056 | [7] 0.068 | [8] 0.02 | [9] -0.022

NUDT7 (UniProt P0C024)
inactive: erlotinib -0.246 | [2] -0.282 | [3] 0.148 | [5] -0.066 | [6] -0.118 | [8] 0.158 | [9] -0.024

OVCA2 (UniProt Q8WZ82)
inactive: [1] 0.23 | [4] 0.108 | [5] 0.268 | [6] -0.044 | [7] -0.131

PAFAH2 (UniProt Q99487)
inactive: erlotinib -0.004 | [1] 0.138 | [3] -0.018 | [4] -0.144 | [5] -0.02 | [6] -0.008 | [7] 0.011 | [8] -0.017 | [9] 0.08

MMADHC (UniProt Q9H3L0)
inactive: erlotinib 0.088 | [1] -0.002 | [3] -0.034 | [4] -0.031 | [5] -0.105 | [6] -0.039 | [7] 0.073 | [8] 0.014 | [9] 0.083

MITF (UniProt O75030)
inactive: erlotinib -0.021 | [1] -0.015 | [3] 0.041 | [4] -0.011 | [7] 0.047

MLH1 (UniProt P40692)
inactive: [1] 0.027 | [2] 0.077 | [4] -0.038 | [5] 0.096 | [7] 0.053 | [8] -0.165 | [9] 0.039

MSANTD2 (UniProt Q6P1R3)
inactive: [2] 0.012 | [8] -0.081 | [9] -0.052

NIPSNAP3B (UniProt Q9BS92)
inactive: erlotinib -0.061 | [1] -0.014 | [3] -0.071 | [4] -0.159 | [5] 0.031 | [7] 0.007 | [8] 0.008 | [9] 0.051

NUDT6 (UniProt P53370)
inactive: erlotinib -0.022 | [2] 0.155 | [3] 0.103 | [6] -0.12 | [8] 0.121 | [9] 0.35

NA (UniProt B2RBV5)
inactive: [2] -0.068 | [5] -0.015

MTHFD1, A0A384N5Y3
inactive: [1] 0.056 | [2] 0.081 | [4] 0.146 | [5] -0.06 | [6] 0.036 | [7] 0.01 | [8] -0.004 | [9] 0.033

NKTR (UniProt P30414)
inactive: erlotinib 0.597 | [3] 0.028 | [5] -0.149

MOB3B (UniProt Q86TA1)
inactive: erlotinib -0.305 | [1] 0.302 | [3] -0.271 | [4] 0.24 | [5] -0.056 | [7] -0.092 | [8] -0.186 | [9] 0.059

P4HA2 (UniProt O15460)
UniProt O15460, sequence (O15460 whole entry, looked up): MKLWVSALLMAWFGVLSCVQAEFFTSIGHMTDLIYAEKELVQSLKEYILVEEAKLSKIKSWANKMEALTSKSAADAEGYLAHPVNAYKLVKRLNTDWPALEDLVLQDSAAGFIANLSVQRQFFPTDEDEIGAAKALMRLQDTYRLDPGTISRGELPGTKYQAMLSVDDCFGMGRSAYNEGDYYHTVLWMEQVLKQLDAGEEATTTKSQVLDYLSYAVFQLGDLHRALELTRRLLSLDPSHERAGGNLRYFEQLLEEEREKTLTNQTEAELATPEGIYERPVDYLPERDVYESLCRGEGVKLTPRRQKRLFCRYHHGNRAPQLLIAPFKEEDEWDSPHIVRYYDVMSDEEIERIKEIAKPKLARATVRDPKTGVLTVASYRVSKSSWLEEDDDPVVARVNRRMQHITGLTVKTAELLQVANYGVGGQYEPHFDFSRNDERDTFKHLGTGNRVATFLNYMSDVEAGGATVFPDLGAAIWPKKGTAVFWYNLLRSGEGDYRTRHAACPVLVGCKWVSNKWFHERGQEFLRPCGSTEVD
active: [2] -0.548
inactive: erlotinib -0.075 | [3] 0.034 | [5] -0.025 | [6] -0.02 | [8] -0.016 | [9] -0.035

NIPSNAP2 (UniProt C9J7B1)
inactive: [1] -0.171 | [4] -0.16 | [5] 0.057 | [7] -0.138

NOS1AP (UniProt O75052)
UniProt O75052, sequence (O75052 whole entry, looked up): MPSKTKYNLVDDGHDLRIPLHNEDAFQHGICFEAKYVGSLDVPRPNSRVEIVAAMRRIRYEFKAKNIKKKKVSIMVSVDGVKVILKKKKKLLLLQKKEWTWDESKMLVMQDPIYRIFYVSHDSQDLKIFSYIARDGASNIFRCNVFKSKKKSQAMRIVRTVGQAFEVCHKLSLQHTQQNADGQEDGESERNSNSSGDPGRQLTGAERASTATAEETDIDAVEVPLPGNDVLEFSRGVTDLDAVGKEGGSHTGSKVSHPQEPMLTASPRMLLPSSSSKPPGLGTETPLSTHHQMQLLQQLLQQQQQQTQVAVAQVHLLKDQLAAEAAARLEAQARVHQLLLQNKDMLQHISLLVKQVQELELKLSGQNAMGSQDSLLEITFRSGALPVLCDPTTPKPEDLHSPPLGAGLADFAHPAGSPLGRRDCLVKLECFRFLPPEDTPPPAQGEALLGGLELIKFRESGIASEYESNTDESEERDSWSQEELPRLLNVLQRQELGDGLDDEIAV
active: [9] 1.09
inactive: erlotinib 0.134 | [2] 0.517 | [3] -0.006 | [5] -0.02 | [6] -0.248 | [8] -0.208

ORC3 (UniProt Q9UBD5)
inactive: [1] 0.097 | [4] -0.104 | [7] 0.105

NFYB (UniProt P25208)
UniProt P25208, sequence (P25208 whole entry, looked up): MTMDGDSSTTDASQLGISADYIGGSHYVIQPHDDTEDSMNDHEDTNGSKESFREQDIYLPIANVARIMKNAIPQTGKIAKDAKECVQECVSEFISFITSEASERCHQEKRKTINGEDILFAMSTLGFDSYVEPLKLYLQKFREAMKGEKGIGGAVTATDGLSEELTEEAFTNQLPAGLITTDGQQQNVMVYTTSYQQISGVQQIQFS
inactive: erlotinib 0.092 | [1] -0.102 | [3] -0.153 | [4] -0.047 | [5] 0.064 | [6] -0.036 | [7] -0.045 | [8] 0.01 | [9] -0.069

MON1A (UniProt Q86VX9)
inactive: erlotinib -0.119 | [2] 0.022 | [3] 0 | [5] -0.262 | [6] -0.017 | [8] 0 | [9] 0.135

NPC1L1 (UniProt Q9UHC9)
UniProt Q9UHC9, sequence (Q9UHC9 whole entry, looked up): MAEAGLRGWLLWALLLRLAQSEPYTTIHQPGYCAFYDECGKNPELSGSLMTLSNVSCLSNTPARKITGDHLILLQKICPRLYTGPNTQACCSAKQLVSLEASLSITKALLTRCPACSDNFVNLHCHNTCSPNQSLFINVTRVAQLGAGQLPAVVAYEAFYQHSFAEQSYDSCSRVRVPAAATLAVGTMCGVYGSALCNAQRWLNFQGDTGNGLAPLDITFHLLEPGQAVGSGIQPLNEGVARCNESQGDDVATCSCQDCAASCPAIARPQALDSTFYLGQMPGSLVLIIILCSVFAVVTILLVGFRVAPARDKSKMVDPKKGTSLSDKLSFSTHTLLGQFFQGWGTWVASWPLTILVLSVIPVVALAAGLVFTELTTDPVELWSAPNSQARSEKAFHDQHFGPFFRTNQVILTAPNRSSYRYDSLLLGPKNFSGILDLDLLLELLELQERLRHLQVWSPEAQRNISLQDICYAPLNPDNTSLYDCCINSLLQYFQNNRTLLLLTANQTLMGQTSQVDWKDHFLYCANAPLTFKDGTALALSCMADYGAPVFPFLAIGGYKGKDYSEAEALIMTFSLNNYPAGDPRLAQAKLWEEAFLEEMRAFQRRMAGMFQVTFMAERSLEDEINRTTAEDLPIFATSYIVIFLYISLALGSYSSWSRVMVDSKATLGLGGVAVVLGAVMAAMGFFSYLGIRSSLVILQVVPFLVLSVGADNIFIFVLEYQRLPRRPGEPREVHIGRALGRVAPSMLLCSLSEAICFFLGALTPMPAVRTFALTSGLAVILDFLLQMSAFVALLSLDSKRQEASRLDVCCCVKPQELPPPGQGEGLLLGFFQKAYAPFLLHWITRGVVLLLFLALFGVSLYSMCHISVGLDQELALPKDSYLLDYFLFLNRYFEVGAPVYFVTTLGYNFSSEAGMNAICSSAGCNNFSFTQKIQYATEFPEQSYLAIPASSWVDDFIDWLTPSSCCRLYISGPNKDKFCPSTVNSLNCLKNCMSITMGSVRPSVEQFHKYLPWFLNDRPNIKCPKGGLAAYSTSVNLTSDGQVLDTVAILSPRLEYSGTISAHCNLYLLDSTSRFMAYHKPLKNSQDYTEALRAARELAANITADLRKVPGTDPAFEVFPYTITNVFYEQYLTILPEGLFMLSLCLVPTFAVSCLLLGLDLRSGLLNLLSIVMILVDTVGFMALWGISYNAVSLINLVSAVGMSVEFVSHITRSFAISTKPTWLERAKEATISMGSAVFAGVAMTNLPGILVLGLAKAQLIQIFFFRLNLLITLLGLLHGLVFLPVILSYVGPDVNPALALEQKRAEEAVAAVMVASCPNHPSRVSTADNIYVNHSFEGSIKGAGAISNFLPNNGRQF
inactive: [1] 0.006 | [4] 0.073 | [5] 0.143 | [7] -0.02 | [8] 0 | [9] -0.033

MYH16 (UniProt Q9H6N6)
inactive: erlotinib -0.044 | [1] 0.102 | [3] 0.049 | [4] -0.21 | [5] 0.284 | [7] 0.044 | [8] -0.089 | [9] -0.082

NA, A0A494C071
NA, A0A494C071, sequence (A0A494C071 whole entry, looked up): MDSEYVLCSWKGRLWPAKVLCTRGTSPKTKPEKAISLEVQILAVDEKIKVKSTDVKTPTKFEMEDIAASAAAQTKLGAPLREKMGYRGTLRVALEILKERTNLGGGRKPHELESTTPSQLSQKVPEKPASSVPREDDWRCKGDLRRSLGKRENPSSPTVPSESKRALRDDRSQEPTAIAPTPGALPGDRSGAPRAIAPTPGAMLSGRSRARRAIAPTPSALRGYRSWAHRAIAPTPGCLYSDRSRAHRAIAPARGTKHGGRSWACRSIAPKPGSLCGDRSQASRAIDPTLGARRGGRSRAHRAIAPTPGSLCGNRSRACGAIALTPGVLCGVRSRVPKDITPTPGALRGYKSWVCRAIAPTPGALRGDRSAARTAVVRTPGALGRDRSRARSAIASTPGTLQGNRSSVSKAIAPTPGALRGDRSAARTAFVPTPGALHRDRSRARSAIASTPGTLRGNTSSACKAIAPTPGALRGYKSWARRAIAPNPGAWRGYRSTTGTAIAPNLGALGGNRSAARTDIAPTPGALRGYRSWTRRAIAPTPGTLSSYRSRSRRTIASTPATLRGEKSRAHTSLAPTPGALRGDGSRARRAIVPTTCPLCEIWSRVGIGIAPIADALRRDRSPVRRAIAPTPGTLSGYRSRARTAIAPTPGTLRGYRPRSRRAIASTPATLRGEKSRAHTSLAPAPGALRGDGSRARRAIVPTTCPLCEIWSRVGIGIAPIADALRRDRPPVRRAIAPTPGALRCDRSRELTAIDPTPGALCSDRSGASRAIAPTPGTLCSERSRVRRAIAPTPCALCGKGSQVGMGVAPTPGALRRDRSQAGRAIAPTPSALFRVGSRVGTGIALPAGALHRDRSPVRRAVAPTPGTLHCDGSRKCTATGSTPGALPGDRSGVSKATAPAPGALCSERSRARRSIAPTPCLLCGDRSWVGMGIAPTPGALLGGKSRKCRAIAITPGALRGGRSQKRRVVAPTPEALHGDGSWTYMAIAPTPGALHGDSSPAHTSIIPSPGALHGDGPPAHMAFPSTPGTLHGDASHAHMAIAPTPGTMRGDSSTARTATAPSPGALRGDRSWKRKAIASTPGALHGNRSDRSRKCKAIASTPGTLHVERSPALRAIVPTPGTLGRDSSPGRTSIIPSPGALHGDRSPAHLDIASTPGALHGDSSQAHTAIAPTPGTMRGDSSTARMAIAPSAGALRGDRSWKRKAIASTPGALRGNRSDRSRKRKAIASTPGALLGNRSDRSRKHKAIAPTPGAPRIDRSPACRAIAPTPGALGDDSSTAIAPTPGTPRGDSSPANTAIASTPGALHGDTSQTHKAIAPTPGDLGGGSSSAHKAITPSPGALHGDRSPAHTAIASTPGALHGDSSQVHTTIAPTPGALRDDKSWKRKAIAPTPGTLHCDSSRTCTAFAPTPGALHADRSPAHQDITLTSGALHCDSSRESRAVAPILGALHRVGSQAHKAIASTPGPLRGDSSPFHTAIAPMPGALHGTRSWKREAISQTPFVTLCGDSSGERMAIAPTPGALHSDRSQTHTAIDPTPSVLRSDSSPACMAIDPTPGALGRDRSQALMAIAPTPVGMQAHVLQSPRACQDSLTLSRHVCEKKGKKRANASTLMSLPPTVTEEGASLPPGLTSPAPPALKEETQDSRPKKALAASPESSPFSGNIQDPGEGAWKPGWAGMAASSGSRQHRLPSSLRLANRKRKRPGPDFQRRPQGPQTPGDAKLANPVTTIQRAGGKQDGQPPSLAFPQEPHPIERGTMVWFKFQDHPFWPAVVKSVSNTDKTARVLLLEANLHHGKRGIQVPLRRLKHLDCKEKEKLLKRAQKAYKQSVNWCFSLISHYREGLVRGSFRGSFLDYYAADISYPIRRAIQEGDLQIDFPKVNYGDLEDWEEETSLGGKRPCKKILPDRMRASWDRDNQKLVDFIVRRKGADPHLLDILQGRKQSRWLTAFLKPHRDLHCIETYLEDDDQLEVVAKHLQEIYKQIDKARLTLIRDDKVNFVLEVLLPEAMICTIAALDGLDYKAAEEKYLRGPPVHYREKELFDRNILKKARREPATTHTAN
inactive: [1] 0 | [2] 0.197 | [4] -0.005 | [5] 0.079 | [7] -0.018 | [8] 0.136 | [9] 0.114
